MARV entry inh: Marburg virus entry inhibition | Marburg virus pseudotyped entry inhibition, cell reporter | Potency, µM (highest dose often 37.8 µM), hits mostly inhibitors | actives 1.8% (n = 300,000); calls by dose curve; tested in HEK293 cells
HCMV inh: human cytomegalovirus inhibition; HFF cells, HCMV-luciferase reporter, 72 h; active compounds read low; activity change, negative = inhibition, % at 57.5 µM; actives 4.5% (n = 410,000); AID 1259415; in the data active = activity change below about -60%; inconclusive = no clear call, values can overlap the other calls; inactive = above about -39%
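Luciferase read-out from HCMV-luciferase-infected HFFs (MOI 1 PFU/cell) 72 h post infection at 37C; compounds added after 16 h cell attachment; activity normalized between buffer-only basal and Salinomycin (10uM) inhibitor controls.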
Vaccinia mCherry: vaccinia inhibition (mCherry reporter). actives 0.63% (n = 310,000). AID 720579. Vaccinia virus mCherry reporter infection, fluorescence. Potency, µM (top dose mostly 36.5 µM), most hits filed as inhibitors; calls by dose curve; tested in A549 cells; note: nearly all actives have a fitted effect of over 35% in size
Vaccinia Venus: vaccinia inhibition (Venus reporter). Vaccinia virus Venus reporter expression, fluorescence. AID 720580. Potency, µM (top dose mostly 36.5 µM), actives largely listed as inhibitors. actives 0.46% (n = 330,000); calls by dose curve; tested in A549 cells; note: nearly all actives have a fitted effect of over 30% in size
LASV entry inh: inhibitors of Lassa virus binding or cell entry; Lassa virus pseudotype entry inhibition, cell reporter; Potency, µM (series often up to 37.9 µM), hits mostly inhibitors; actives 1.2% (n = 300,000); AID 540256; calls by dose curve; tested in HEK293 cells; note: nearly all actives have a fitted effect of over 50% in size
FMDV inh: antivirals against foot and mouth disease virus. FMDV antiviral cell-based qHTS. AID 1159524. Potency, µM (highest dose often 57.9 µM), usual class: inhibitors. actives 1.2% (n = 410,000); calls by dose curve; tested in HEK293T cells; note: read-out not given here; nearly all actives have a fitted effect of over 45% in size
Hits are given with their value; 0 = inactive; ? = inconclusive; - = not tested or not shown; ! = repeats disagree; [ ] = remark or other dose. Shown are actives, neighbours in structure and some others; about 6.5% of the full set was active somewhere.

SMILES	MARV entry inh	HCMV inh	Vaccinia mCherry	Vaccinia Venus	LASV entry inh	FMDV inh
C=CCOc1ccc2nc(NC(=O)OC)[nH]c2c1	?	?	-	-	?	0
COC(=O)[C@H](Cc1ccc(C#Cc2ccccc2)cc1)NC(=O)C[C@H]1CCCN(C(=N)N)C1	-	-	-	-	-	0
C=C(C)COc1ccc(-c2nc(N)ncc2-c2ccc(OC)cc2)c(O)c1	0	0	-	-	-	-
CN1CCN(c2ccc(S(=O)(=O)N3CCCCC3)cc2NC(=O)/C=C/c2ccc(OC(F)F)cc2)CC1	?	0	?	13µM	?	0
Oc1ccc(C=Nc2ccc(N3CCOCC3)cc2)c(O)c1	?	0	0	0	?	0
Cc1nnnn1/C(=C\c1ccccc1)C(=O)OCC(=O)Nc1cccc(S(=O)(=O)N(C)C)c1	-	-61	-	-	-	14µM
NC(=O)C1C(=O)c2ccccc2C1(C[N+](=O)[O-])c1ccccc1 (stereo not drawn)	0	-101	0	0	0	0
Fc1cccc(Nc2nc(-c3ccncc3)nc3ccccc23)c1	?	0	-	-	0	25µM
COc1ccc(C(=O)NCC2Cc3cc(C)cc(-c4cc(C(C)=O)ccc4F)c3O2)c(OC)c1OC (stereo not drawn)	-	-	0	0	-	0
CCc1ccc(Nc2ncnc3nc[nH]c23)cc1	?	0	0	0	?	0
Cc1cccc(CSc2nnnn2-c2ccccc2)c1	?	0	0[1.46 µM]	0	10µM	0
CN(C)c1cc(NC(=O)CNC(C)(C)CC(C)(C)C)c2ccccc2n1	?	-60	0	0	?	0
CC(C)Sc1ncc(Cl)c(C(=O)N(Cc2ccc(F)cc2)C2CCS(=O)(=O)C2)n1 (stereo not drawn)	0	0	0	0	0	0
Cc1nnc(N(CCC#N)CCC#N)s1	?	-71.7	0[1.46 µM]	0	0	0
CN(Cc1ccc(Cl)s1)C(=O)CCl	?	0	0	0	11µM	11µM
CCOc1ccccc1C1C(C(=O)Nc2ccccc2)=C(C)Nc2c(C(=O)Nc3ccc(F)cc3)cnn21 (stereo not drawn)	?	0	0	0	0	0
O=C(OC1C2CCC1C1CN(CCc3ccccc3)CC12)c1ccccc1 (stereo not drawn)	?	-68	0	0	?	?
Cc1ccc(SCc2cc(=O)[nH]c(/N=C(\N)Nc3ccccc3Sc3ccccc3)n2)cc1	0	-93.5	0	0	0	0
COc1ccc(NC(=O)CSc2c3c(nc4ccc(Cl)cc24)CCCC3)cc1Cl	0	-80	0	0	0	?
COc1cc(/C=N/Nc2nc3c(c(=O)n(C)c(=O)n3C)n2Cc2ccccc2)ccc1OC(=O)c1ccco1	?	0	0	0	?	14µM
Cc1ccc(C(=O)N(c2ccc(C)cc2)S(=O)(=O)c2ccc(Cl)cc2)cc1	-	0	0	0	?	0
CCN(CC)c1nc2c(c(=O)n(C)c(=O)n2C)n1CCCc1ccccc1	-	0	-	-	-	0
CCC(=O)N1CCc2cc(Br)cc(S(=O)(=O)NC3CCN(Cc4ccccc4)CC3)c21	?	?	0	0	2.24µM	0
CCCNc1nc2c(c(=O)n(C)c(=O)n2C)n1Cc1cccc(C)c1	0	-62	?	0	0	?
Cc1ccc(NC(=O)c2c(NC(=O)c3ccccc3Cl)sc3c2CCC3)cc1	-	0	0	0	0	0
SMILES	MARV entry inh	HCMV inh	Vaccinia mCherry	Vaccinia Venus	LASV entry inh	FMDV inh
COc1cc(C2CC(=O)c3c([nH]c(C(=O)OCCOC(C)C)c3C)C2)cc(OC)c1OC (stereo not drawn)	?	-63	0	0	?	11µM
CCCc1nnc(NC(=O)CCC(=O)N2CCN(Cc3cc(Cl)ccc3OC)CC2)s1	-	0	-	-	-	0
Cc1ccccc1CSCCNC(=S)Nc1ccccc1	?	-82.7	0	0	0	0
Cc1ccc(S(=O)(=O)N(CC(=O)Nc2c(C)cccc2C)c2cccc(Cl)c2)cc1	?	?	0	0	0	0
Nc1cc(=O)[nH]c(=S)[nH]1	-	-	0	0	-	-
CCCCC(CC)CNC(=O)CN1C(=O)CSc2ccc(S(=O)(=O)N3CCOCC3)cc21 (stereo not drawn)	-	0	0	0	0	0
COc1ccc(C2=NC3(CCCCCC3)N(CC(=O)Nc3cccc(Cl)c3)C2=O)cc1	0	-91	0	0	?	?
COc1cc(-c2nc3cnccn3c2Nc2ccc(C(C)C)cc2)ccc1O	?	-91.7!	?	?	?	39.8µM
CC(=O)Nc1ccccc1-c1nc(CNC(=O)c2ccc(F)c(F)c2)c(C)o1	-	-	0	0	-	0
CC(=O)N1CCC(N(Cc2ccco2)C(=O)Nc2ccc(C)c(Cl)c2)CC1	-	0	0	0	0	0
CCCCOc1cccc(C(=O)N(Cc2sccc2C)C2CCS(=O)(=O)C2)c1 (stereo not drawn)	0	0	0	0	?	0
Cc1cccc(N=C2NC(=O)/C(=C/c3cccn3C)S2)c1C	8.91µM	?	0	0	?	0
C=C(C)COc1ccc(-c2n[nH]c(C)c2Oc2ccccc2OC)c(O)c1	?	0	-	?	?	0
C#CCCCON=C1C[C@@H](O)[C@H](O)[C@H]2[C@@H]3C(=O)N(C[C@@H]4CCCO4)C(=O)[C@@H]3CC[C@H]12	0	-	-	-	0	-
COc1cc2c3c(n(C)c(=O)c2cc1OC)-c1cc2c(cc1C3=O)OCO2	0.562µM	-	0	0	?	0
COc1ccc2c(c1)C(C(Nc1ccccc1)c1ccc(Cl)cc1)C(=O)N2C (stereo not drawn)	-	0	-	-	-	-
COc1cc2cc(CN(CCc3cccc(C)c3)C(=S)NCCCN(C)C)c(=O)[nH]c2cc1OC	?	-90	0	0	?	0
Cc1ccnc(NS(=O)(=O)c2ccc(NC(=O)C(C)(C)Oc3ccc(Cl)cc3)cc2)n1	0	0	0	0	0	0
COc1ccc(NC(=O)N(C)[C@H]2C[C@H]3c4[nH]c5ccc(-c6ccc(OC)cc6)cc5c4CCN3C[C@H]2[C@H](C)O)cc1	-	-104	0	?	-	0
CCOc1ccc(NC(=O)c2ccc3c(c2)CCN3S(=O)(=O)CC)cc1	0	0	0	0	0	0
CCCn1c(SCc2nc(-c3ccc(OC)c(OC)c3)no2)nnc1-c1ccccc1	5.6µM	0	0	0	0	0
C=CCCCN1C=C(C(C)=O)C(c2ccccc2)NC1=O (stereo not drawn)	0	-	-	-	-	-
O=C(NCc1cccnc1)c1cnn(-c2nccc(-c3cccs3)n2)c1C1CC1	-	-	0	0	-	0
O=C(NC1CC1)C1=C[C@H](C2CCCCC2)C[C@H](OCCCCO)O1	-	-63.9	0	0	-	0
CCS(=O)(=O)Nc1c(C(=O)O)[nH]c2ccccc12	0	-108	0	0	0	0
SMILES	MARV entry inh	HCMV inh	Vaccinia mCherry	Vaccinia Venus	LASV entry inh	FMDV inh
O=C(Nc1ccc(F)cc1)N1CCN(c2nc3ccccc3s2)CC1	0	?	-	?	0	28.2µM
CNC(=O)C1CCC(Cn2c(=O)c3sccc3n(CC(=O)N3CCCC(C)C3)c2=O)CC1 (stereo not drawn)	-	0	0	0	?	0
Cc1ccccc1Oc1nc2c(c(=O)n(C)c(=O)n2C)n1C	0	0	0	0	0	0
COc1ccccc1N(C)S(=O)(=O)c1ccc(C(=O)NCC(c2ccco2)N2CCCCC2)cc1 (stereo not drawn)	-	0	-	-	-	0
O=C(Nc1ccc2c(c1)N(C1CCCC1)C(=O)c1ccccc1S2)c1ccc(F)cc1	-	?	0	0	?	0
Cn1ncc(Cl)c(Oc2ccc(Cl)cc2)c1=O	?	0	?	?	?	0
CCCC(NC(=S)NCC1CCCO1)C12CC3CC(CC(C3)C1)C2 (stereo not drawn)	-	-93	0	0	-	0
COc1ccc(-c2cn[nH]c2-c2ccc(OCC(=O)NN)cc2O)cc1OC	0	0	0	0	?	0
COc1ccc(-n2ncc3c(N(C)C4CCCCC4)ncnc32)cc1	-	-88.2	?	0	-	10µM

From PubChem
